# Data: the supplement of paper PMC6555819
# Legend:
# Experiment in all cases: PBM binding z-score (relative to random genomic background probes); higher = stronger binding; sequences stand for … in GC…GCGATTGACAGCGTAGAATGAAGG
# [1] = test system: RARb homodimer (NR concentration 270 nM)
# In short: (§1)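 Probes were double-stranded and carried 34-nt variable regions with direct-repeat seeds, single-nucleotide variants, half-site ablations and random human genomic background sequences, printed on custom Agilent 4×180K protein-binding microarrays. Arrays were incubated 1 h with ligand-free nuclear receptor dimers in PBS pH 7.4, 2% milk, 0.02% Triton X-100, 1 mM DTT, 0.2 mg/mL BSA and 0.4 mg/ml salmon testes DNA. Antibodies against each partner (one per run) detected binding, and scanned fluorescence was regression-normalized. Binding z-scores use the random background probes as reference.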
# [2] = test system: RARg:RXRa (NR concentration 270 nM, RXRa partner concentration 90 nM)
# In short: as §1
# [3] = test system: RARg homodimer (NR concentration 270 nM)
# In short: as §1
# [4] = test system: RXRa DBDmut IVT, anti-RXR (DBD mutation: RXRa K156A/R161A, NR concentration 90 nM)
# In short: as §1
# [5] = test system: RXRa homodimer (NR concentration 180 nM)
# In short: as §1
# [6] = test system: THRa:RXRa (NR concentration 90 nM, RXRa partner concentration 90 nM)
# In short: as §1
# [7] = test system: THRa homodimer (NR concentration 90 nM)
# In short: as §1
# [8] = test system: VDR homodimer (NR concentration 270 nM)
# In short: as §1
Sequence,PBM binding z-score [1],PBM binding z-score [2],PBM binding z-score [3],PBM binding z-score [4],PBM binding z-score [5],PBM binding z-score [6],PBM binding z-score [7],PBM binding z-score [8]
CAGAGTAGGTTATGGGGCATTCAGGCAACGGTGA,1.24,0.814,0.945,-0.321,0.947,0.691,0.428,0.315
GCAGACATGTGAAACGCAGGTAACTCAGGGTGGC,-0.931,-0.194,-0.391,-0.691,-0.0899,0.4,-0.871,-1.27
TTACCAAGGGGAAGGTCGTTGATCCCTCTGTAGA,0.634,0.225,-0.054,-0.444,0.898,0.64,-0.636,0.435
TCTAGCAGGCTAGAGGGTCACTCAAGAGGTACGG,2.47,2.08,1.81,0.0423,2.42,1.59,-0.445,0.31
ATCTCTAGGTAACCAAGTTCAGTGAATGCCGAAC,1.52,0.894,0.853,0.991,0.572,1.6,0.96,2.99
CCTAGTTGTTCAAGGTCACACACGCTATAGGTAC,4.25,4.69,4.87,2.65,4.92,4.3,4.9,4.98
CTCGAAAGGTCGTGCTCAGGTGAGTTTACCAAAC,2.8,5.22,4.34,2.46,5.17,3.84,1.18,3.54
